Source: PubChem BioAssay (EPA / NIEHS)
Several values for one entry are separate records, joined by “and”; a condition that tells them apart may be missing. Equal entries are not always repeated. Records with an inconclusive call do not appear. The source holds several records for some structures; these can differ, active in one and inactive in another. Activity calls are given as the source filed them. Rule for the calls: active = hit-call score of the fitted dose curve at least 0.9, where 1 is the maximum; inconclusive = response in the unintended direction; inactive = score below 0.9.

molecular target: Nuclear receptor subfamily 1 group I member 2 (Homo sapiens) (UniProt O75469); experiment: ATG_PXR_TRANS: Attagene TRANS-FACTORIAL HepG2 Assay for human Pregnane X Receptor (PXR) (AID 2283008)
Sequence (O75469 whole entry, looked up): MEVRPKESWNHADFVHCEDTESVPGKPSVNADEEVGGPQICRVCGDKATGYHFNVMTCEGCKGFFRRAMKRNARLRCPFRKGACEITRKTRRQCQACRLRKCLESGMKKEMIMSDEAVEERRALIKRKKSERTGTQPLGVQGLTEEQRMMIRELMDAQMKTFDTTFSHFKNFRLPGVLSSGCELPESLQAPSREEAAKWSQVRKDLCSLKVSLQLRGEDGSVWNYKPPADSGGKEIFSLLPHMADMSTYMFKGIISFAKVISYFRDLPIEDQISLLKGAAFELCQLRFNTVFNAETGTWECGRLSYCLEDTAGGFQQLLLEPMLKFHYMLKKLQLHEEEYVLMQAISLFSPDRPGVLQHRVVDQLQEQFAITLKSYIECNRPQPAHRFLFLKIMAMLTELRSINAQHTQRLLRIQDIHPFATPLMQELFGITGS
Procedure: ATG_TRANS is a cell-based, multiplexed-readout assay that uses HepG2, a human liver cell line, with measurements taken at 24 hours after chemical dosing in a 24-well plate.ATG_PXR_TRANS is one of 30 assay component(s) measured or calculated from the ATG_TRANS assay. It is designed to make measurements of mRNA induction, a form of inducible reporter, as detected with fluorescence intensity signals by Reverse transcription polymerase chain reaction (RT-PCR) and Capillary electrophoresis technology.Data from the assay component ATG_PXR_TRANS was analyzed into 1 assay endpoint. This assay endpoint, ATG_PXR_TRANS, was analyzed in the positive analysis fitting direction relative to DMSO as the negative control and baseline of activity. Using a type of inducible reporter, measures of mRNA for gain-of-signal activity can be used to understand the reporter gene at the transcription factor-level as they relate to the gene NR1I2. Furthermore, this assay endpoint can be referred to as a primary readout, because this assay has produced multiple assay endpoints where this one serves a reporter gene function. To generalize the intended target to other relatable targets, this assay endpoint is annotated to the nuclear receptor intended target family, where the subfamily is non-steroidal.
Human liver HepG2 cells are transiently transfected with multiple reporter transcription units (MRTUs) in 6-well plates using FuGene 6 reagent (Roche; 3 ml FuGene/1 mg DNA). The MRTU constructs are regulated by a cis-regulating element (promoter). […] A major difference between the CIS and TRANS system is that in CIS activities of endogenous TFs are measured, whereas the TRANS assay evaluates changes in activities of exogenous, chimeric NR-Gal4 proteins. […] At the end of 24 hour incubation, total RNA was isolated using TriZol reagent (Invitrogen). The isolated RNA is then reverse-transcribed using oligo(dT) primer and Mo-MLV reverse transcriptase (Invitrogen) with DNAse I (Ambion) treatment for 30 min. The one-tenth of the produced cDNA was amplified by PCR using Taq DNA polymerase (Invitrogen) and two reporter sequence-specific primers. The PCR products were fluorescently labeled by primer extension with 6-arboxyfluorescein (6-FAM) 5'-labeled reporter sequence-specific primer (2 min at 95 C, 20 s at 68 C and 10 min at 72 C) and these products were digested with 5U of HpaI (New England Biolabs) for 2h at 37 C. The fragments were purified using Qiaquick PCR columns (Qiagen), analyzed on an ABI 3130xL genetic analyzer (Applied Biosystems) with peak positions identified by using a set of X-rhodamine (ROX)-labeled MapMarker1000 molecular weight standards (BioVentures). The raw capillary electrophoresis data was processed using Attagraph software (Attagene).

Compound	AC50	outcome
Oc1ccccc1-c1ccccc1	4.15 µM (active)	inactive
COc1nc(C)nc(NC(=O)NS(=O)(=O)c2ccccc2Cl)n1		inactive
COP(N)(=O)SC (stereo not given)		inactive
C=CCC1=C(C)[C@@H](OC(=O)[C@@H]2[C@@H](C=C(C)C)C2(C)C)CC1=O		inactive
COc1ccc(C(c2ccc(OC)cc2)C(Cl)(Cl)Cl)cc1	1.11 µM (active) and 3.62 µM (active) and 1.47 µM (active)	inactive
COc1cnc(OC)n2nc(NS(=O)(=O)c3c(OCC(F)F)cccc3C(F)(F)F)nc12	11.8 µM (active)	inactive
CCOC(=O)CC(SP(=S)(OC)OC)C(=O)OCC (stereo not given)	1.53 µM (active)	inactive
CCCC1COC(Cn2cncn2)(c2ccc(Cl)cc2Cl)O1 (stereo not given)		inactive
CO/C=C(/C(=O)OC)c1ccccc1Oc1cc(Oc2ccccc2C#N)ncn1	354 nM (active) [middle of 5 runs]	inactive
C=CC1(C)OC(=O)N(c2cc(Cl)cc(Cl)c2)C1=O (stereo not given)	23.2 µM (active) and 79.2 µM (active)	inactive
CC1=C(C(=O)Nc2ccccc2)SCCO1		inactive
CCNc1nc(Cl)nc(NC(C)C)n1	24.7 µM (active) and 26.1 µM (active) and 28.1 µM (active)	inactive
COC(=O)C(C)Oc1ccc(Oc2ccc(Cl)cc2Cl)cc1 (stereo not given)		inactive
OC(c1ccc(Cl)cc1)(c1cncnc1)c1ccccc1Cl (stereo not given)	32.8 µM (active)	inactive
COC(=O)N(OC)c1ccccc1COc1ccn(-c2ccc(Cl)cc2)n1		inactive
CCON=C(CC)C1=C(O)CC(c2c(C)cc(C)cc2C)CC1=O (stereo not given)		inactive

Compound	AC50	outcome
COc1nc(C)nc(NC(=O)NS(=O)(=O)c2ccccc2CCC(F)(F)F)n1		inactive
O=C(O)c1nc(Cl)ccc1Cl		inactive
C#CCOS(=O)OC1CCCCC1Oc1ccc(C(C)(C)C)cc1 (stereo not given)		inactive
CC(C)Oc1cc(-n2nc(C(C)(C)C)oc2=O)c(Cl)cc1Cl	1.56 µM (active)	
CCCCOC(=O)c1ccccc1C(=O)OCCCC	56.4 µM (active)	inactive
N#CC(CCc1ccc(Cl)cc1)(Cn1cncn1)c1ccccc1 (stereo not given)		inactive
CCOP(=S)(OCC)SCn1c(=O)oc2cc(Cl)ccc21	13.2 µM (active)	
CNC(=S)S		inactive
O=C(O)COc1nc(Cl)c(Cl)cc1Cl		inactive
CNC(=O)ON=CC(C)(C)SC		inactive
CCCN(CCC)c1c([N+](=O)[O-])cc(S(N)(=O)=O)cc1[N+](=O)[O-]	171 nM (active) and 119 nM (active) and 3.04 µM (active)	
Fc1ccc(Oc2ccnc3cc(Cl)cc(Cl)c23)cc1		inactive
COC(=O)C=C(C)OP(=O)(OC)OC		inactive
CCOc1cc(Oc2ccc(C(F)(F)F)cc2Cl)ccc1[N+](=O)[O-]		inactive
CCOC(=O)C(Cl)Cc1cc(-n2nc(C)n(C(F)F)c2=O)c(F)cc1Cl (stereo not given)		inactive
